Source: PubChem BioAssay (National Center for Advancing Translational Sciences (NCATS))
ELG1 DNA repair: blocks ELG1-dependent DNA repair in HEK293T cells | HEK293T ELG1-luciferase reporter, luminescence, 16 h; DNA damage induced by 5-fluorouridine | Potency, µM (doses to about 46.1 µM), for inactives: at the highest dose activity change, negative = inhibition, hits mostly inhibitors | 330,000 tested, 2.3% active | AID 504467; also: % is scaled to controls: 0 for no effect and ±100 for the full control effect; nearly all actives have a fitted effect of over 55% in size
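5-Fluorouridine DNA damage + compound/DMSO, 2,000 cells/well, 16 h, 37 °C/5% CO2. ONE-Glo, 30 min RT, luminescence. Readout = decrease in reporter signal.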
RORg inh: inhibitors of mouse ROR gamma transcriptional activity. Potency, µM (titrated, usually from 53.6 µM), inactives show at the highest dose activity change, negative = inhibition, hits mostly inhibitors. Drosophila S2 Gal4-RORgamma UAS-luciferase reporter, 20 h. 310,000 tested, 5.4% active; also: % is scaled to controls: 0 for no effect and ±100 for the full control effect; nearly all actives have a fitted effect of over 60% in size
Target sequence (P51450 whole entry, looked up, the tested form may be a part): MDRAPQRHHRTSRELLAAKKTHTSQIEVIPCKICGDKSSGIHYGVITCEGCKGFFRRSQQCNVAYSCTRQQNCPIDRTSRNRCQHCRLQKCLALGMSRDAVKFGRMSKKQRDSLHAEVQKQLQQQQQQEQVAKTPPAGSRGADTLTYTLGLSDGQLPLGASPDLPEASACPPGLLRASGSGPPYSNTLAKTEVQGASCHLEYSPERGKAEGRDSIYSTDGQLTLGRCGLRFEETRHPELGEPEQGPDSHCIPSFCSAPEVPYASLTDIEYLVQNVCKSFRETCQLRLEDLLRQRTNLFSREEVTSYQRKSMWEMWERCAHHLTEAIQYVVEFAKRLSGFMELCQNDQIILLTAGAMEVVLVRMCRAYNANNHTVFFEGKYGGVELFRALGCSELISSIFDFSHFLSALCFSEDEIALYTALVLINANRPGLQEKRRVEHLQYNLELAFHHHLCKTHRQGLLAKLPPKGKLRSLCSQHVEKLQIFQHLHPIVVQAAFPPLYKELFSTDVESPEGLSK
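Stable Schneider cell line, Gal4 DNA-binding domain fused to ROR gamma, UAS-luciferase. Cmpd 1 hr RT → CuSO4 700 uM final → 20 hr RT → luciferase reagent 10 min → luminescence.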
MCF10A rerep: DNA re-replication induction in MCF 10a cells. 350,000 tested, 2.9% active. Potency, µM (doses to about 46.1 µM), for the others: at the highest dose activity, positive = re-replication, most hits filed as activators. MCF 10A DNA re-replication, Hoechst nuclear intensity, 48 h; also: % of control where 0% means no effect; nearly all actives have a fitted effect of over 50% in size
SW480 rereplic: DNA re-replication induction in SW480 cells; SW480 DNA re-replication, Hoechst DNA content imaging, 48 h; Potency, µM (series often up to 46.1 µM), inactives show at the highest dose re-replication activation, hits mostly activators; 340,000 tested, 1.8% active; AID 624297; also: % of control where 0% means no effect; nearly all actives have a fitted effect of over 55% in size
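Image-based DNA-content assay: after two days of treatment, nuclei were labelled with the DNA dye Hoechst and imaged, and hits were compounds raising the count of nuclei showing high fluorescence intensity.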
VP16 counter: inhibits Gal4-VP16 luciferase reporter, ROR gamma counter-screen; Potency, µM (titrated, usually from 53.6 µM), inactives show at the highest dose activity, negative = inhibition, most hits filed as inhibitors; AID 2546; 310,000 tested, 3.5% active; Drosophila S2 Gal4-VP16 UAS-luciferase, luminescence, 20 h;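 also: Gal4-VP16 expression switched on by copper sulfate through the metallothionein promoter; % is scaled to controls: 0 for no effect and ±100 for the full control effect; nearly all actives have a fitted effect of over 50% in size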
An asterisk follows results filed as active; ? = inconclusive; / = no result given; [ ] = remark or other dose. Sampled rows, rich in hits. Any-hit rate of the full collection: about 10%. Calls follow the shape of the dose curve; as a rule, active = well fitted curve in the direction sought with a large enough effect; inconclusive = small, poorly fitted or top-dose-only effect, or another doubt; inactive = no such curve, though single readings can be large; an effect the other way counts as inactive or inconclusive. Potency is read from the fitted curve at half-maximal effect.

SMILES	ELG1 DNA repair	RORg inh	MCF10A rerep	SW480 rereplic	VP16 counter
O=C(CSc1nc2nn(-c3ccccc3)c(=O)c-2c2n1CCCCC2)Nc1ccc(OC(F)F)cc1	13µM*	/	2.1%	?	/
CCOC(=O)c1nnn(-c2nc(OC)nc(N3CCCCC3)n2)c1-c1ccccc1	18.4µM*	38.0%	/	/	-21.1%
CCc1cccc(CC)c1-n1c(SCC(=O)N2CCc3ccccc32)nc(O)cc1=O	-5.3%	/	?	-1.1%	/
COc1cc(OC)cc(C(=O)O/N=C(\N)c2cccc(C)c2)c1	?	-31.5%	-2.2%	1.0%	?
COc1ccc(C(=O)/C=C/c2ccc(OC)c(Cn3nnc4ccccc43)c2)cc1	?	36.6%	16.4µM*	/	-16.2%
Cc1csc(NC(=O)c2ccccc2C(=O)O)n1	1.1%	11.6%	-0.9%	-14.2%	5.2%
CN(C)c1nc(NCc2ccccc2)nc(N/N=C/c2ccccc2F)n1	?	2.82µM*	/	/	6.31µM*
CCOc1ccc2nc(SC3CC(=O)N(c4cccc(OC)c4)C3=O)sc2c1 (stereo unspecified)	?	14.1µM*	?	/	3.98µM*
CCC(=O)N1CCN(c2nc3ccccc3s2)CC1	?	?	3.1%	0.0%	6.6%
Cc1ccc(NC(=S)N(CCCN2CCOCC2)Cc2ccccn2)cc1Cl	1.5%	-94.8%	7.7%	-7.9%	?
Cn1nc(C(F)(F)F)c(CO)c1Sc1ccc(F)cc1	?	20.3%	23.0%	-52.4%	9.4%
Cc1ccc(SC[C@H](c2ccccc2)N2CCN(CCc3ccccc3)CCC2=O)cc1	22.6%	34.1%	8.2µM*	0.4%	-2.9%
CN(C)C1=NCC(CSC(=N)N)S1 (stereo unspecified)	4.8%	-10.6%	?	8.2µM*	4.2%[10 µM]
Fc1ccc(/C=N/NC(=S)Nc2ccc(Cl)cc2Cl)cc1	-4.4%	?	9.7%	?	?
COc1ccc(N2CCN(S(=O)(=O)c3c(C)n(C)c(=O)n(C)c3=O)CC2)cc1	-8.3%	-12.8%	1.7%	3.4%	-0.5%
C=CCn1c2ccccc2c2n[nH]c(=S)nc21	3.8%	2.51µM*	2.6%	1.1%	3.55µM*
CCC1=NN(C(=O)Cc2ccc(OC)c(OC)c2)C(O)(C(F)(F)F)C1 (stereo unspecified)	-2.4%	15.8µM*	-0.6%	-20.8%	?
Nc1nc(N)nc(-c2cc(O)ccc2O)n1	1.16µM*	/	?	?	/
CC(C)C(NC(=O)c1ccccc1F)C(=O)NCc1ccccc1 (stereo unspecified)	-7.2%	-17.2%	-0.2%	-2.2%	-4.3%
COC(=O)[C@@H](Cc1ccccc1)NC(=O)[C@H]1CCC(=O)N1C(=O)OCc1ccccc1	3.5%	-19.1%	-14.5%	-3.4%	-0.7%
CCOc1ccccc1Nc1nc2ccccc2n1C(C)C	2.1%	10µM*	16.7%	15.2%	-6.1%
COc1ccc2cc(C(=O)C3CCCN(Cc4cccc(C)n4)C3)ccc2c1 (stereo unspecified)	?	2µM*	?	?	12.6µM*
O=C(c1ccc2c3c(cccc13)CC2)C1CCCN(Cc2cccnc2)C1 (stereo unspecified)	-22.8%	2.1%	-3.5%	-0.5%	9.9%
CC(=O)NC1=C(N(C)C2CCS(=O)(=O)C2)C(=O)c2ccccc2C1=O (stereo unspecified)	?	2.51µM*	?	?	7.94µM*
N#CCC(=N)N1CCN(c2ccc(Cl)cc2)CC1	-1.0%	18.7%	2.7%	3.8%	-1.9%
COc1cc2nc(=S)n3[nH]c(CCn4nc(C)cc4C)nc3c2cc1OC	?	0.0562µM*	2.6%	13µM*	0.0891µM*
CCOP(=O)(OCC)C(C#N)=C1SCN(c2ccc(Cl)cc2)CS1	3.9%	14.1µM*	-3.2%	-8.4%	?
O=C(Cc1ccccc1Cl)NNC(=O)Nc1ccccc1	-8.9%	20.6%	0.4%	29.1µM*	-12.0%
O=C(CNC(=O)Cc1ccccc1)N=Nc1c(O)[nH]c2ccccc12	3.2%	-1.6%	-0.3%	-1.1%	6.5%
Cc1ccc(C)c(CN2C(=O)CSc3ccc(C(=O)NCCN4CCOCC4)cc32)c1	7.3%	-12.0%	-0.5%	0.1%	13.5%
